Several values for one entry are separate records, joined by “and”; a condition that tells them apart may be missing. Identical values can stand only once. About 83,000 compounds went through this panel and 20% of them were active in at least one assay; those are over-represented in the sample as a whole.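 The endpoint reported here, percent growth, reads 100 for growth as untreated, 0 for no net growth and -100 for all cells dead.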 Activity calls are given as the source filed them. Rule for the calls: active = growth percent below 10; inactive = the rest.
tested on: MDA-MB-468 breast; experiment: NCI-60 one-dose screen, 48 h (100 = growth as untreated, 0 = no growth, -100 = all killed); details: 10 µM unless noted

| Compound | growth |
| --- | --- |
| N#Cc1c(Nc2ccc(F)cc2)n[nH]c1-c1cccs1 | 98.4% (inactive) |
| C#C[C@]1(O)CC[C@H]2[C@@H]3CC=C4c5sc(-c6cccc(O)c6)nc5CC[C@]4(C)[C@H]3CC[C@@]21C | 1.79% (active) |
| CC(C)(C)c1ccc(CCO)cc1 | 124% (inactive) |
| O=C1C(Cl)=C(NCc2ccco2)C(=O)c2ccccc21 | 25% (inactive) |
| COc1ccc2c(ccc[n+]2C)c1 | 81.5% (inactive) |
| O=C(NNC(=S)Nc1ccccc1)c1ccccn1 | 51.2% (inactive) |
| COc1ccc(C(=O)c2cc(OC)c(OC)c(OC)c2)cc1OC(=O)C(Cl)(Cl)Cl | 35.8% (inactive) |
| Cc1cc(CO)c(O)c(CO)c1 | 106% (inactive) |
| COCCn1c(Nc2ccc(C(=O)NO)cc2)nc2ccccc21 | 63.7% (inactive) |
| CC(C)(C#N)c1cc(C(=O)Nc2cc(Nc3ncccc3-c3ncnc4nc[nH]c34)ccc2F)cc(C(F)(F)F)c1 | 90.2% (inactive) |
| CC(C)CCSc1nc(NNC(N)=O)c(C#N)c(-c2ccccc2)n1 | 108% (inactive) |
| O=C(/C(=C\c1ccc([N+](=O)[O-])cc1)S(=O)Cc1ccc(Cl)cc1)c1ccc(Cl)cc1 (stereo not given) | 74% (inactive) |
| O=C(CCc1nnc2sc(Cc3ccccc3Cl)nn12)c1nc2ncccc2[nH]1 | 95.9% (inactive) |
| CC1CCCc2sc3nc(NNC(=O)c4cnccn4)n(-c4ccccc4)c(=O)c3c21 (stereo not given) | -31.8% (active) and -42.9% (active) |
| Fc1ccc(Oc2ccc(Nc3ncnc4onc(-c5ccccc5)c34)cc2)cc1 | 101% (inactive) |
| CC(=O)OCC1CCCO1 (stereo not given) | 105% (inactive) |
| CCCCn1c(=O)c(-c2cc(-c3ccc(Cl)cc3)nc(-c3ccc(Cl)cc3)c2)cc2cc(Cl)ccc21 | 108% (inactive) |
| COc1ccc(OC)c(-c2cn3nc(-c4c[nH]c5ccc(Br)cc45)sc3n2)c1 | 59.1% (inactive) |
| CCN1C(=S)N(c2ccccc2)C2C1NN=c1s/c(=C3\C(=O)N(C(C)C)c4ccccc43)c(=O)n12 (stereo not given) | 94.5% (inactive) |
| CS(=O)(=O)c1nccc(-c2c(-c3ccc(F)c(OCCc4ccccc4)c3)nc3sccn23)n1 | -83.4% (active) |

| Compound | growth |
| --- | --- |
| CN(C)c1cccc2c(S(=O)(=O)/N=C(\N)Nc3nc4ccccc4s3)cccc12 | -8.02% (active) |
| COc1cc(/C=C/C(=O)N2CCC=CC2=O)cc(OC)c1OC | 22.7% (inactive) |
| COc1cc(C(=O)Nc2cc(OC)c3ccn(C)c3c2)cc2c1C[C@]1(C)CC[C@@H](O)C(C)(C)[C@H]1O2 | 8.94% (active) |
| Nc1ccc(N2CCOCC2)cc1 | 96.9% (inactive) |
| O=C(CCc1ccccc1)N1CCN(C(=O)CCc2ccccc2)CC1 | 111% (inactive) |
| COc1ccc2c(c1)C(=O)/C(=C/c1ncc([N+](=O)[O-])n1C)O2 | -12.4% (active) |
| N#Cc1c(-c2ccccc2)nc2c(c(-c3ccccc3)nn2-c2ccccc2)c1-c1ccc(O)cc1 | 38.3% (inactive) |
| COc1ccc2[nH]c(=O)c(/C=N/Nc3nc(-c4ccccc4)cs3)c(O)c2c1 | 87.6% (inactive) |
| C=C1C(=O)O[C@@H]2C3C(=C(C)CC[C@@H]12)CC1O[C@]13C (stereo not given in full) | 19.3% [6.75 µM] (inactive) |
| COc1c(B(O)O)cccc1-c1nc2ccc3[nH]ncc3c2c2c1CCCC2 | 34% (inactive) |
| Nc1cccc(-c2nc3sccn3c2-c2ccnc(NCCNS(=O)(=O)c3ccc(C(F)(F)F)cc3)n2)c1 | 51.4% (inactive) |
| COc1cc(-c2nc(C(=O)Nc3ccc(C)cc3)nn2-c2ccc(F)c(F)c2)cc(OC)c1OC | 109% (inactive) |
| Clc1cc(Cl)cc(N2N=C(c3cccc(Nc4ccncc4)c3)CC2c2ccc(Br)cc2)c1 (stereo not given) | 44.9% (inactive) |
| O=S(=O)(O)c1ccc(F)cc1 | 122% (inactive) |
| COc1nc2ccccc2s1 | 113% (inactive) |
| COc1cccc(-c2nn(-c3ccccc3)cc2-c2ccnc(NCCCNS(=O)(=O)c3ccc(Cl)cc3)c2)c1 | 25.6% (inactive) |
| CCCOc1ccc2nc(NC(=O)OC)[nH]c2c1 | -3.99% (active) |
| Oc1ccc(C(c2ccc(O)cc2)c2ccc(Br)cn2)cc1 | -35.7% (active) |
| COc1cccc(-c2nc3sccn3c2-c2ccnc(NCCNS(=O)(=O)c3ccccc3)n2)c1 | 67.4% (inactive) |
| O=C(Nc1ccc(C(=O)Nc2ccc(C3=NCCCN3)cc2)cc1)Nc1ccc(C2=NCCCN2)cc1 | 66.6% (inactive) |

Source: PubChem BioAssay (NCI)
